PLK1 PBD inh = PLK1 (human) polo-box domain binding inhibition; Plk1 PBD binding of FITC phosphopeptide, fluorescence polarization; Potency, µM, for inactives: max response, negative = inhibition, hits mostly inhibitors; actives 2.8% (n = 360,000); P53350; further: series mostly up to about 57 µM; nearly all actives have a fitted effect of over 65% in size
GCN5L2 inh = inhibitors of human GCN5L2 histone acetyltransferase; GCN5L2 HAT assay, ThioGlo1 CoA-SH fluorescence; Potency, µM (doses to about 58.9 µM), without a hit: top-dose activity change, negative = inhibition, actives largely listed as inhibitors; actives 0.21% (n = 390,000)
Target sequence (Q92830 whole entry, looked up): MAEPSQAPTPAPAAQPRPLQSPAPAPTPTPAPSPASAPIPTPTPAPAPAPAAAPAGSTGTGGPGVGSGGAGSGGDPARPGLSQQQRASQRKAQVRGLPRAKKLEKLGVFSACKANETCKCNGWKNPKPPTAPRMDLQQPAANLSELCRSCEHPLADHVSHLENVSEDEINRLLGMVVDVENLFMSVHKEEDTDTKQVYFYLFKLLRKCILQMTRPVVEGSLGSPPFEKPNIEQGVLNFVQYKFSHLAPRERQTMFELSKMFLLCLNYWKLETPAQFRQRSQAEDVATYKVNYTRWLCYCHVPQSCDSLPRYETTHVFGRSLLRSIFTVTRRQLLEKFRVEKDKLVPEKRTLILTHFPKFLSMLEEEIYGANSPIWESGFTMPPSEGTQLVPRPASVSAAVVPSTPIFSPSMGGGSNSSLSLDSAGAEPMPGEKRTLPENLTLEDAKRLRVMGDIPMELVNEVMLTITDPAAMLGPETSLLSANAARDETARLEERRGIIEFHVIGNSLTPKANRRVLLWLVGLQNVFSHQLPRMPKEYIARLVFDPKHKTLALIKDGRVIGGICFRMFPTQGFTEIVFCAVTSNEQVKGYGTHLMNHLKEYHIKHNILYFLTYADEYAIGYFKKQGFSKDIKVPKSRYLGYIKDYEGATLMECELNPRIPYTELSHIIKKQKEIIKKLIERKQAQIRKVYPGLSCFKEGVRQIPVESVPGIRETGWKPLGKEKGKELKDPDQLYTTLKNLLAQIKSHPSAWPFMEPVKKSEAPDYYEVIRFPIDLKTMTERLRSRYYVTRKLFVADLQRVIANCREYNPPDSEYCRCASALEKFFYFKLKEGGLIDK
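Free CoA generated was detected with ThioGlo1 (50uM) fluorescence at Ex340nm/Em540nm, read immediately and after 20 min at room temperature. Enzyme, 20 nM in HEPES pH 7.5 buffer, saw compounds 15 min before adding 75uM H3(1-25) peptide and 70uM acetyl-CoA.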
TDP1 inh = blocks human tyrosyl-DNA phosphodiesterase 1. Q9NUW8. recombinant TDP1, AlphaScreen DNA substrate cleavage. Potency, µM (series often up to 130 µM), inactives show top-dose activity change, negative = inhibition, actives largely listed as inhibitors. actives 0.28% (n = 350,000); further: nearly all actives have a fitted effect of over 40% in size
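Recombinant human Tdp1 (E. coli-expressed, 1 nM final) preincubated with compounds 15 min at room temperature, then 5'-biotin/3'-phosphotyrosine-FITC DNA substrate (15 nM final) added for 5 min. AlphaScreen beads (10 ug/ml final) added 10 min; cleavage lowers signal.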
TDP1 cell CPT = growth inhibition of DT40 Tdp1-/-;hTDP1 cells with camptothecin (screen for TDP1 inhibitors); chicken DT40 Tdp1-/-;hTDP1 cells + 20 nM CPT, ATP luminescence, 48 h; Potency, µM (top dose mostly 46.2 µM), for the others: top-dose activity change, negative = growth inhibition, most hits filed as inhibitors; actives 12% (n = 420,000); further: nearly all actives have a fitted effect of over 55% in size
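Chicken DT40 Tdp1-/- cells complemented with human TDP1, 400 cells/well, exposed to compounds plus 20 nM camptothecin for at least 48 h at 37 C; viability read as ATP content by CellTiter-Glo luminescence.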
VDR inhibitor = vitamin D3 receptor (human) inhibition; AID 504847; Potency, µM, inactives show max response, negative = inhibition, most hits filed as inhibitors; actives 0.93% (n = 400,000); VDR-SRC2-3 peptide fluorescence polarization, 2 h
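VDR–SRC2-3 interaction, FP format. Cmpds 23 nl via pintool, brief spin, 2 h ambient incubation.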
TDP1 cell noCPT = qHTS for Inhibitors of human tyrosyl-DNA phosphodiesterase 1 (TDP1): qHTS in cells in absence of CPT. DT40 Tdp1-/- hTDP1 cells, no CPT, ATP luminescence, 48 h. Potency, µM (highest dose often 46.2 µM), inactives show at the top dose activity change, negative = growth inhibition, actives largely listed as inhibitors. actives 15% (n = 420,000). AID 686978, 2013; further: nearly all actives have a fitted effect of over 55% in size
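Luminescent ATP content (CellTiter-Glo) served as the growth readout. Knockout chicken DT40 cells expressing human TDP1 were exposed to compounds without camptothecin for a minimum 48 hr at 37 °C.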
Active calls of the source: *; u = inconclusive; x = no result given; [ ] = dose if it differs, or a comment. In the library only some 18% were active in any assay of this set; here they are far more common. The call rests on the fitted dose curve; in most records, active means well fitted curve in the direction sought with a large enough effect; inconclusive means small, poorly fitted or top-dose-only effect, or another doubt; inactive means no such curve, though single readings can be large; an effect the other way counts as inactive or inconclusive. On the % scale 0 is the no-effect control and ±100 the full control effect; potency means the concentration at half of the fitted maximal effect.

SMILES	PLK1 PBD inh	GCN5L2 inh	TDP1 inh	TDP1 cell CPT	VDR inhibitor	TDP1 cell noCPT
CC[C@@]1(O)C[C@H](O[C@H]2C[C@H](N(C)C)[C@H](O[C@H]3C[C@H](O)[C@H](O[C@H]4CCC(=O)[C@H](C)O4)[C@H](C)O3)[C@H](C)O2)c2c(cc3c(c2O)C(=O)c2c(O)cccc2C3=O)[C@H]1C(=O)OC	x	x	x	0.21µM*	x	0.24µM*
COc1ccc(NC(=O)NCCCCc2ccccc2)c(OC)c1	1%	-2%	2%	u	-8%	17%
Cc1cccc(OC(=O)c2ccc3nccnc3c2)c1	-20%	-2%	-7%	1%	-6%	0%
COc1ccc(NC(=O)CSc2nc(C)cc(C)n2)cc1	-2%	-1%	8%	-12%	-12%	-25%
OC(Br)C(O)C(O)N1CCCc2ccccc21 (stereo not given)	x	x	x	-2%	x	-7%
O=c1c(Cl)c(N2CCC3(CC2)OCCO3)cnn1C12CC3CC(CC(C3)C1)C2	1%	-22%	x	u	-1%	13µM*
N#Cc1ccc(NC(=O)Cn2c3[n+](c4ccc(C(F)(F)F)cc42)CCCCC3)cc1	24µM*	0%	0%	u	-10%	u
CC(C)(C)c1ccccc1OCCCCCn1ccnc1	u	-15%	0%	u	7%	u
Cc1ccc(Nc2c3c(nc4nncn24)CCC3)cc1	x	-6%	7%	-8%	-1%	-27%
Cc1nnsc1C(=O)Oc1ccc(C(C)C)cc1	x	-5%	-3%	28%	-16%	8%
CC(=O)N1N=C(c2c(-c3ccccc3)c3cc(Br)ccc3[nH]c2=O)CC1c1ccco1 (stereo not given)	-18%	2%	7%	u	79µM*	u
COc1cc(OC)c(C(=O)Nc2cccnc2)cc1OC	-2%	1%	4%	-11%	3%	-8%
Cc1ccc(CSCCNC(=O)c2ccc(Cl)c(S(=O)(=O)N3CCOCC3)c2)cc1	2%	-5%	3%	u	-18%	18µM*
O=C1C2C3c4ccccc4C(c4ccccc43)C2C(=O)N1Cc1ccccn1 (stereo not given)	-7%	-11%	3%	23µM*	-6%	23µM*
COc1ccc(S(=O)(=O)NC(=O)C2(C)CCN2C(=O)C(C)(C)c2ccccc2)cc1 (stereo not given)	-9%	x	x	0%	x	-3%
Cc1ccccc1C(=O)c1cccn1CC(=O)N1CCCCC1	-7%	-3%	-3%	0%	-4%	u
CCCCn1c(SCc2nnc(-c3ccccc3)o2)nc2c1c(=O)n(C)c(=O)n2C	-1%	-3%	8%	15µM*	1%	10µM*
COc1ccc(S(=O)(=O)NCC(c2ccco2)S(=O)(=O)c2cccs2)cc1OC (stereo not given)	x	-3%	-3%	u	-1%	u
COc1ccc(/C(=C\C(=O)O)c2nccc3cc(OC)c(OC)cc23)cc1OC	x	x	5%	9%[9.04 µM]	4%	-9%[9.04 µM]
Cc1ccc(Cn2nnc3c(=O)[nH]c(C4CCN(S(=O)(=O)c5ccc(F)cc5)CC4)nc32)cc1	0%	-7%	6%	-29%	-2%	-23%
CCCS(=O)(=O)Nc1cc2c(cc1NCc1ccccc1)n(C)c(=O)n2C	x	-4%	-2%	9.2µM*	-10%	u
COc1ccc(C2=NO[C@@H]3C(=O)N(c4ccc(C)cc4C)C(=O)[C@H]23)cc1OC	-9%	1%	5%	26µM*	-11%	u
Cc1ccc(C(c2nnnn2CCc2ccccc2)N2CCSCC2)cc1 (stereo not given)	1%	-4%	9%	16µM*	-14%	u
CC(=O)Oc1c(I)cc(I)cc1C(=O)Nc1ccc(Cl)cc1	-7%	-15%	5%	u	-18%	21µM*
COCCn1c(=O)c(-c2cccc(C#N)c2)nc2cnc(N3CCNCC3)nc21	x	u	x	-6%	-25%	u
SMILES	PLK1 PBD inh	GCN5L2 inh	TDP1 inh	TDP1 cell CPT	VDR inhibitor	TDP1 cell noCPT
O=C(c1cccn2c(=O)c3ccc(Cl)cc3nc12)N1CCN(Cc2ccc3c(c2)OCO3)CC1	-8%	-3%	5%	u	5%	18µM*
CCOc1cc(C(=O)N2CCC(CC3CC(c4ccc(Cl)cc4)=NO3)(C(=O)NCC3CCCCC3)CC2)cc(OCC)c1OCC (stereo not given)	1%	-1%	x	23µM*	-22%	18µM*
CCCNc1ncnc2c1cnn2C1CCCCO1 (stereo not given)	3%	x	x	2%	15%	-14%
CCc1ccc2c(c1)NC(=O)C2(C)Cc1ccc(C(F)(F)F)nc1 (stereo not given)	-6%	x	x	u	x	u
Cc1cc(C)c2nc(SCC(=O)N3CC(=O)Nc4ccccc43)c(C#N)cc2c1	20%	-8%	-2%	1.3µM*	-18%	1.3µM*
C/C(Cl)=C/Cn1c(SC(C)C)nc2c1c(=O)[nH]c(=O)n2C	u	-11%	-2%	u	-11%	16µM*
NN=C(c1cccc([N+](=O)[O-])c1)c1cccc([N+](=O)[O-])c1	-10%	x	x	1%	-18%	u
O=C(c1ccc2c(c1)N(Cc1c(F)cccc1Cl)C(=O)c1ccccc1S2)N1CCOCC1	x	3%	5%	-20%	-14%	u
CCNc1nc(NCC)n2c(SC(C(=O)Nc3cc(Cl)cc(Cl)c3)c3ccccc3)nnc2n1 (stereo not given)	-4%	-4%	3%	23µM*	-7%	16µM*
O=c1nc(Oc2ccccc2)nc2ncccn12	-5%	x	x	u	x	u
Cc1ccc(C)c(N2CCN(C(=O)CCS(=O)(=O)c3cc(Br)cc4c3N(C(=O)C3CC3)CC4)CC2)c1	x	-9%	2%	u	8%	u
Cc1ccc2c(CC(=O)Nc3ccc(S(=O)(=O)N4CCCCC4)cc3)coc2c1C	x	-6%	4%	13µM*	1%	15µM*
Cc1noc(C)c1S(=O)(=O)N(C)CC(=O)Nc1ccc(F)cc1	-2%	-2%	2%	-9%	13%	-5%
COc1ccc(CCN(C)CC(O)COC(c2ccc(F)cc2)c2ccc(F)cc2)cc1OC (stereo not given)	11%	-16%	x	16µM*	-8%	u
Cc1ccc(-n2c(C)nnc2SCC(=O)NC2CCCC2)cc1	-7%	1%	3%	-4%	-8%	-11%
COC(=O)c1cnn(-c2ccccc2)c1/C=N/NC(=S)Nc1ccc(Cl)cc1	1%	13%	x	-8%	-11%	u
COc1ccc(NC(=O)CN2C(=O)COc3ccc(S(=O)(=O)Nc4ccccc4)cc32)cc1OC	x	1%	4%	-5%	2%	-27%
Cc1cc(-n2c(C)cc(C(=O)CCl)c2C)no1	13µM*	-2%	5%	1.2µM*	-8%	0.92µM*
COc1ccc2c(c1)CCCN2S(=O)(=O)c1ccc(Cl)cc1	1%	-3%	-18%	23µM*	-9%	15µM*

Bioassay records as filed in PubChem BioAssay.
